# Source: PubChem BioAssay (National Center for Advancing Translational Sciences (NCATS))
# BAZ2B block: qHTS Assay for Inhibitors of BAZ2B | Bromodomain adjacent to zinc finger domain protein 2B (Homo sapiens), Q9UIF8 | AlphaScreen BAZ2B-H3K14Ac peptide displacement | Potency, µM (doses to about 114 µM), inactives show at the highest dose activity change, negative = inhibition, actives largely listed as inhibitors | 4.4% of 360,000 active | AID 504333, 2011; note: % is set by controls: 0 for no effect and ±100 for the full control effect; nearly all actives have a fitted effect of over 60% in size
#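 AlphaScreen displacement: compounds (up to 110uM) incubated 30 min at room temperature with a preformed 50 nM BAZ2B/50 nM biotinylated H3K14Ac peptide complex in PBS pH 7.4 with Tween-20. Donor and acceptor beads at 10 ug/mL final added, 20 min light-protected before reading.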
# G9a block: qHTS Assay for Inhibitors of Histone Lysine Methyltransferase G9a; G9a H3K9 monomethylation, AlphaScreen, 2 h; 8.8% of 350,000 active; Histone-lysine N-methyltransferase EHMT2 (Homo sapiens), Q96KQ7; Potency, µM (highest dose often 102 µM), without a hit: top-dose activity, negative = inhibition, hits mostly inhibitors; note: % is set by controls: 0 for no effect and ±100 for the full control effect; nearly all actives have a fitted effect of over 75% in size
#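 Signal arises when biotinylated H3K9 peptide, once monomethylated, bridges streptavidin donor and antibody-captured acceptor beads. Enzyme at 20 nM was preincubated 15 min with test compounds; peptide 500 nM and SAM 20 uM then reacted for 2 h.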
# PLK1 PBD block: qHTS for Inhibitors of PLK1-PDB (polo-like kinase 1 - polo-box domain): Primary Screen; Serine/threonine-protein kinase PLK1 (Homo sapiens), P53350; Plk1 PBD binding of FITC phosphopeptide, fluorescence polarization; Potency, µM, for the others: max response, negative = inhibition, usual class: inhibitors; 2.8% of 360,000 active; AID 720504, 2013; note: series mostly up to about 57 µM; % is set by controls: 0 for no effect and ±100 for the full control effect; nearly all actives have a fitted effect of over 65% in size
# JMJD2A Tudor inh: qHTS Assay for Inhibitors of JMJD2A-Tudor Domain; AlphaScreen JMJD2A-Tudor / H3K4me3 peptide binding; Potency, µM (top dose mostly 114 µM), for the others: at the top dose activity change, negative = inhibition, actives largely listed as inhibitors; 4.4% of 390,000 active; AID 504339, 2011; note: % is set by controls: 0 for no effect and ±100 for the full control effect; nearly all actives have a fitted effect of over 50% in size
# Sfp PPTase inh: qHTS Assay for Inhibitors of Bacillus subtilis Sfp phosphopantetheinyl transferase (PPTase). 3.5% of 310,000 active. 4'-phosphopantetheinyl transferase ffp (Bacillus subtilis), Q9F4F7. Biochemical Sfp PPTase activity, qHTS. Potency, µM, without a hit: largest response in the series, negative = inhibition, actives largely listed as inhibitors. AID 1490, 2009;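 note: the enzyme is Sfp with the accession as filed and its product quenches rhodamine fluorescence; 0% = enzyme reaction without inhibitor and -100% = no enzyme wells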
#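 Fluorescence-quenching assay with 15 nM Sfp, 5 uM rhodamine-CoA and 12.5 uM BHQ-2-labelled ybbR peptide in pH 7.6 Hepes/MgCl2 buffer. Enzyme was pre-incubated with compound for 15 min at room temperature. Rate was taken from the 30-min fluorescence change (525/598 nm).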
# HP1b chromo inh: HTS for Inhibitors of HP1-beta Chromodomain Interactions with Methylated Histone Tails. Chromobox protein homolog 1 (Homo sapiens), P83916. AlphaScreen HP1-beta / biotin-H3K9me3 peptide binding. Potency, µM (doses to about 114 µM), for inactives: at the highest dose activity change, negative = inhibition, actives largely listed as inhibitors. 0.56% of 390,000 active. AID 540317, 2011; note: nearly all actives have a fitted effect of over 70% in size
#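 HP1-beta protein (50 nM final) preincubated 30 min at room temperature with biotinylated H3(1-18)K9me3 peptide (50 nM) in PBS pH 7.4, 0.01% Tween-20, then compound added for 30 min. AlphaScreen streptavidin donor/nickel chelate acceptor beads (10 ug/mL final), 30 min dark, luminescence read.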
# * hit, by the source's call; ? = inconclusive; . = no result shown; [ ] = another dose, or the depositor's remark. This is a sample that favours compounds with a hit; in the whole collection about 12% have one here. Calls come from the whole dose curve; as a rule, active = well fitted curve in the direction sought with a large enough effect; inconclusive = small, poorly fitted or top-dose-only effect, or another doubt; inactive = no such curve, though single readings can be large; an effect the other way counts as inactive or inconclusive. Potency is the fitted concentration of half-maximal effect.
SMILES,BAZ2B block,G9a block,PLK1 PBD block,JMJD2A Tudor inh,Sfp PPTase inh,HP1b chromo inh
COc1ccc(CCNCC(=O)Nc2ccc(OC(F)F)cc2)cc1,1%,6%,0%,5%,7%,9%
CN(C)CCN(C(=O)c1ccc2c(c1)CCCC2)c1nc2cc3c(cc2s1)OCCO3,-1%,.,-1%,45µM*,0%,?
COc1cc(NS(=O)(=O)c2ccc3c(c2)CCN3S(C)(=O)=O)cc(OC)c1,1%,5%[59 µM],.,-15%,.,27%[57 µM]
O=C1C(Cl)=C(N2CCC(C(=O)O)CC2)C(=O)c2ccccc21,?,50µM*,?,-26%,?,-3%
S=C(Nc1ccc(N2CCOCC2)cc1)Nc1ccc2snnc2c1,-32%,28µM*,-23%,?,-67%,-13%
CCOC(=O)c1cc(S(=O)(=O)N2CCN(c3ccc(C(C)=O)cc3)CC2)[nH]n1,?,13µM*,.,-9%,.,21%[57 µM]
CC(C)CN1CCNC(=O)C1CC(=O)NCCc1ccc(C(F)(F)F)cc1 (stereo not given),-20%,?,-9%,-3%,-8%,24%
O=C(CSc1nnc2c3ccccc3c3ccccc3c2n1)Nc1ccccc1F,56µM*,.,4%,-22%,-63%,-11%
CN(C)c1ccc(-c2nccc(NCc3cccs3)n2)cc1,.,17%[0.501 µM],.,.,?,.
N#Cc1cccc(-c2cncnc2NCc2cccs2)c1,.,9%[0.501 µM],.,.,24%,.
NC(=O)C1CN(S(=O)(=O)c2ccc(Cl)cc2F)c2ccccc2O1 (stereo not given),-2%,79µM*,1%,-10%,11%,7%
CCOC(=O)CCc1c(C)c2cc3c(c(C)c2oc1=O)OCN(CCc1ccccc1OC)C3,-15%,-6%[59 µM],.,-19%,.,47%
O=C(CCc1cn(Cc2ccccc2Cl)c2ccccc12)NC1CCCCC1,-8%,-34%[59 µM],.,-5%,.,29%
CCOc1ccccc1-n1cc2c(c1-c1ccc(OC)cc1)c(=O)n(C)c(=O)n2C,-24%,?,.,-30%,.,7%
COc1ccc(C(C)=O)cc1CSCC(=O)O,-13%,0%,-9%,0%,8%,11%
CO[C@H]1COC(=O)[C@H]2CCCN2C(=O)C/C=C\[C@@H](C)[C@H](OC)COC(=O)[C@@H](OCc2ccccc2)/C=C\[C@@H]1C,.,.,.,.,4%,.
CC(NC(=O)c1cnccn1)c1ccc(S(N)(=O)=O)cc1 (stereo not given),1%,.,27µM*,-7%[11.4 µM],3%,14%
Cc1ccc(S(=O)(=O)c2nc(-c3ccco3)oc2SCC(C)C)cc1,-1%,?,.,-1%,.,41%
O=C(CCNc1ccc(Br)cc1)c1cccc([N+](=O)[O-])c1,?,3.2µM*,?,20µM*,5%,79µM*
COc1ccc(-c2cnnc(N/N=C/c3ccc(O)cc3)n2)cc1,-13%,2%,-17%,-7%[11.4 µM],5%,30%
CC/C(=N\Nc1ccnc2cc(Cl)ccc12)c1ccc(O)cc1,?,28µM*,-12%,?,4%,-34%
Cc1cc(C(=O)NNc2ccc(C)c(C)c2)no1,-3%,2.5µM*,-26%,-17%,-10%,5%
CCc1ccc(OCc2n[nH]c(=S)n2Cc2ccccc2)cc1,-12%,-26%,-18%,?,4%,-2%
CCOC(=O)c1ccc(NC(=O)CSc2nnc(-c3ccncc3)n2-c2ccccc2)cc1,4%,-16%[59 µM],.,-28%,.,29%
